Assay results: the supplement of paper PMC13380429

Test system: Vero E6 infected with SARS-CoV-2
Assay: inhibition of SARS-CoV-2 cytopathic effect; higher = more antiviral protection, active = above 15
Conditions: 48 h

Measured: inhibition of SARS-CoV-2 cytopathic effect

CCCCCCCCCCCCCCCCCCCCCCO [docosanol]
inactive: 1 nM -8.94% | 8.33 nM -7.8% | 100 nM -10.4% | 833.33 nM -7.91% | 10000 nM -4.03%

COc1cc(OC)c(NC(=O)Nc2cc(C)on2)cc1Cl
inactive: 1 nM 2.33% | 8.33 nM 0.81% | 100 nM 1.57% | 833.33 nM 4.04% | 10000 nM 2.62%

C=Cc1c(C)c2cc3nc(c(CC(=O)O)c4[n-]c(cc5nc(cc1[n-]2)C(C)=C5CC)c(C)c4C(=O)O)[C@@H](CCC(=O)O)[C@@H]3C.[Cu+2] [chlorophyllin-copper]
inactive: 1 nM -0.37% | 8.33 nM 2.9% | 100 nM -1.68% | 833.33 nM -0.25% | 10000 nM -2.81%

CC(C)/N=c1\cc2n(-c3ccc(Cl)cc3)c3ccccc3nc-2cc1Nc1ccc(Cl)cc1 [clofazimine]
inactive: 1 nM -2.49% | 8.33 nM 0.21% | 100 nM -2.66% | 833.33 nM 6.27% | 10000 nM -0.63%

CN(C)C(=O)c1ccc(S(=O)(=O)c2ccc(NC(=O)[C@@](C)(O)C(F)(F)F)c(Cl)c2)cc1
inactive: 1 nM -0.45% | 8.33 nM 0.49% | 100 nM 0.27% | 833.33 nM 0.59% | 10000 nM -3.54%

COc1ccc(-c2nc(-c3ccc(-c4cccc(Cl)c4)o3)[nH]c2-c2ccc(OC)cc2)cc1 [neurodazine]
inactive: 1 nM 0.83% | 8.33 nM -0.31% | 100 nM 4.87% | 833.33 nM 5.51% | 10000 nM 1.25%

C[C@H]1C[C@@H]2[C@H]([C@@H](O)C[C@@]3(C)[C@H]2CC[C@]3(O)C(=O)COC(=O)CCC(=O)O)[C@@]2(C)C=CC(=O)C=C12 [methylprednisolone-sodium-succinate]
inactive: 1 nM -0.2% | 8.33 nM 2.8% | 100 nM 0.5% | 833.33 nM -0.11% | 10000 nM -2.89%

CCN(CC)CCNC(=O)c1cc(Br)c(N)cc1OC [bromopride]
inactive: 1 nM -3.41% | 8.33 nM -1.83% | 100 nM -0.25% | 833.33 nM -3.5% | 10000 nM -1.74%

Cc1cc2nc3c(=O)[nH]c(=O)nc-3n(C[C@H](O)[C@H](O)[C@H](O)COP(=O)(O)O)c2cc1C [riboflavin-5-phosphate-sodium]
inactive: 1 nM 0.5% | 8.33 nM 3.45% | 100 nM -0.48% | 833.33 nM 1.47% | 10000 nM 0.24%

C[C@H](CS)C(=O)N1CCC[C@H]1C(=O)O [captopril]
inactive: 1 nM -1.79% | 8.33 nM 0.97% | 100 nM -2.39% | 833.33 nM -1.5% | 10000 nM -0.97%

CCO[C@@H](Cc1ccc(OCCc2ccc(OS(C)(=O)=O)cc2)cc1)C(=O)O [tesaglitazar]
inactive: 1 nM -2.83% | 8.33 nM -3.5% | 100 nM 0.15% | 833.33 nM -2.48% | 10000 nM 1.52%

CN(CCOP(=O)(O)O)C(=N)N [creatinol-phosphate]
inactive: 1 nM -1.02% | 8.33 nM 2.42% | 100 nM 0.89% | 833.33 nM -2.46% | 10000 nM -1.58%

O=c1oc2c(O)c(O)cc3c(=O)oc4c(O)c(O)cc1c4c23 [ellagic-acid]
inactive: 1 nM 0.02% | 8.33 nM 0.42% | 100 nM 4.12% | 833.33 nM 1.76% | 10000 nM -1.74%

Cc1oc(-c2ccccc2)nc1CCC(=O)c1ccc(CC2SC(=O)NC2=O)cc1 (stereo not given) [darglitazone]
inactive: 1 nM 2.44% | 8.33 nM 3.08% | 100 nM -5.6% | 833.33 nM -5.76% | 10000 nM -1.67%

Cc1ccccc1N1CCN(S(=O)(=O)C[C@]23CC[C@H](C[C@@H]2NC(=O)[C@@H](N)CCS(C)(=O)=O)C3(C)C)CC1
inactive: 1 nM 0.06% | 8.33 nM 2.09% | 100 nM 2.92% | 833.33 nM 1.11% | 10000 nM 0.11%

Cc1c(N)cccc1Cn1ccc(OCCc2cccs2)cc1=O
inactive: 1 nM -0.22% | 8.33 nM 0.73% | 100 nM 1.31% | 833.33 nM 0.66% | 10000 nM -2.07%

COC[C@@H](c1ccc(C(F)(F)F)cc1)N1CCN(C2(C)CCN(C(=O)c3c(C)ncnc3C)CC2)C[C@@H]1C [vicriviroc]
inactive: 1 nM -0.96% | 8.33 nM -0.11% | 100 nM -0.52% | 833.33 nM 0.02% | 10000 nM -0.9%
